Rows were chosen to be rich in hits. Some 2.7% of all compounds tested hit in one or more screens of this group.
MsrA inh – bovine MsrA enzyme inhibitors, primary screen, biochemical, absorbance, HTS; hit rate 0.75% among 360,000; inhibition, % at 15.5 µM; Methionine sulfoxide reductase A (Bos taurus); purified bovine MsrA, absorbance read-out; in the data active = inhibition above about 4.5%
NadD inh – inhibitors of S. aureus NadD, primary screen, biochemical, colorimetric, uHTS. Nicotinate-nucleotide adenylyltransferase NadD (Staphylococcus aureus N315). purified NadD enzyme, colorimetric absorbance read-out. inhibition, % at 20 µM. hit rate 0.78% among 360,000; in the data active = inhibition above about 26%
bovine MsrA act – bovine MsrA enzyme activators, primary screen, biochemical, absorbance, HTS; Methionine sulfoxide reductase A (Bos taurus); purified bovine MsrA, absorbance read-out; activation, % at 10.6 µM; hit rate 0.3% among 360,000; AID 602163, 2012; in the data active = activation above about 7.5%
rCAG binder – binders of r(CAG) RNA repeats, primary screen, biochemical, fluorescence | AID 651821, 2012 | hit rate 1.3% among 370,000 | r(CAG) RNA repeat, TO-PRO-1 dye displacement fluorescence | inhibition, % at 3 µM;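 active = inhibition above the plate cutoff, the mean of all test compounds on that plate plus 3 SD, cut at about 35% in these data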;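 also: higher means more dye released from RNA so lower well fluorescence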
MsrA act confirm – bovine MsrA activators, retest, confirmation, biochemical, absorbance, HTS; shares compounds with bovine MsrA act; purified bovine MsrA, absorbance read-out; activation, % at 10.6 µM; hit rate 12% among 1,000; AID 602270, 2012; in the data active = activation above about 4%;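 also: enzyme coupled to thioredoxin and thioredoxin reductase with NADPH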
NadD inh conf – inhibitors of S. aureus NadD, confirmation, biochemical, colorimetric, single concentration | shares compounds with NadD inh | purified S. aureus NadD, colorimetric enzyme assay | inhibition, % at 20 µM | hit rate 13% among 2,000; in the data active = inhibition mostly above about 42%, no sharp cut-off; inactive = mostly below about 42%
rCAG binder conf – small molecules binding CAG repeat RNA – biochemical, fluorescence, confirmation. hit rate 70% among 4,300. r(CAG) RNA repeat, TO-PRO-1 dye displacement fluorescence. inhibition, % at 3 µM. shares compounds with rCAG binder;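 active = inhibition above a per-plate cutoff, the mean inhibition of sample wells plus 3 SD, cut at about 35% in these data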;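 also: loss of TO-PRO-1 fluorescence as compound displaces dye from 1x1 AA loop RNA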
DNA CAG counter – displacement of TO-PRO-1 from CAG DNA duplex, counter-screen for rCAG RNA repeat binder project, biochemical, fluorescence, TO-PRO-1 dye, d(CAG) DNA oligo | shares compounds with rCAG binder | d(CAG) DNA oligo TO-PRO-1 dye displacement | inhibition, % at 3 µM | hit rate 94% among 4,300;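 active = inhibition above its plate's cutoff, the mean test-well inhibition plus 3 SD, cut at about 4.8% in these data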;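 also: hits displace the dye from DNA and so lower well fluorescence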
Hits are given with their value; n = inactive; x = no result given.

SMILES	MsrA inh	NadD inh	bovine MsrA act	rCAG binder	NadD inh conf	others
CC(=O)c1sc(Nc2nc3ccc(F)cc3s2)nc1C	n	n	7.8	35.8	x	MsrA act confirm=n;rCAG binder conf=n;DNA CAG counter=8.0
COc1cc(Cl)c(C)cc1NC(=O)CSc1sc2c(O)cc(=O)[nH]c2c1C#N	n	42	n	49	n	rCAG binder conf=55;DNA CAG counter=30
CCCc1cc(=O)[nH]c(SCC(=O)Nc2sc3c(c2C#N)CCC(C)C3)n1 (centres undefined)	n	27.7	n	66.2	n	rCAG binder conf=52.7;DNA CAG counter=19.9
Cc1cc(C)c(S(=O)(=O)Nc2nnc(C)s2)c(C)c1	n	n	n	n	x
C#CCN(C)S(=O)(=O)c1ccc(N2CCCC2)cc1Br	x	x	x	n	x
Cc1ccc(Cc2c(-c3ccco3)nc3ccc(Br)cn23)cc1	n	30	n	n	n
O=C(N/N=C/c1ccc([N+](=O)[O-])o1)c1cc(-c2cccc(Br)c2)nc2ccccc12	n	71.6	n	42.7	n	rCAG binder conf=46.8;DNA CAG counter=29.3
Cc1cccc2sc(NNC(=O)c3ccc(S(=O)(=O)N4CCc5ccccc5C4)cc3)nc12	n	38	n	54	51	rCAG binder conf=59;DNA CAG counter=30
COc1ccc(C(C[N+](=O)[O-])c2c(C)[nH]n(-c3ccccc3)c2=O)cc1 (centres undefined)	n	n	n	n	x
CC1CCCCN1c1nnc(NC(=O)c2cc(-c3ccc(Br)cc3)on2)s1 (centres undefined)	n	31	n	n	n
CCCc1c(C(=O)N/N=C/c2ccc(OCc3ccccc3)c(OC)c2)nnn1-c1nonc1N	n	35	n	n	n
Cc1cccc(NC(=O)NCC2CC2)c1	n	n	n	n	x
COC(=O)c1cc2occc2n1Cc1nc(-c2ccc(Cl)cc2)oc1C	n	n	n	n	x
Cc1ccc(S(=O)(=O)N2[C@@H](c3ccc(C(C)(C)C)cc3)C(C(=O)O)=CC[C@H]2c2ccc(C(C)C)cc2)cc1	n	51	n	90	n	rCAG binder conf=74;DNA CAG counter=44
CCCc1ccc(-c2cc(C(=O)N/N=C/c3ccc([N+](=O)[O-])o3)c3ccccc3n2)cc1	n	33.9	n	44.9	n	rCAG binder conf=36.1;DNA CAG counter=19.0
COc1ccc(C(=O)Nc2ccccc2C(=O)O)cc1Cl	n	n	n	n	x
Cc1ccc(OCC(=O)Nc2nnc(S(=O)(=O)N3CCC(C)CC3)s2)cc1	n	26	n	42	n	rCAG binder conf=53;DNA CAG counter=23
O=C(Nc1ccc(S(=O)(=O)Nc2nccs2)cc1)/C(=C/c1ccccc1Cl)NC(=O)c1ccccc1	n	39.2	n	77.9	55.7	rCAG binder conf=67.7;DNA CAG counter=34.6
Cc1[nH]n2c(=O)cc(-c3ccc([N+](=O)[O-])cc3)nc2c1-c1ccccc1	n	34	n	91	51	rCAG binder conf=87;DNA CAG counter=63
COc1ccc(NS(=O)(=O)c2cccc(C(=O)N/N=C/c3cn(-c4ccccc4)nc3-c3ccccc3)c2)cc1	n	n	n	n	x
NC(=O)CC1(c2ccccc2)CCCCC1	n	n	n	n	x
Cc1ccc(-c2nc3ccc(Br)cn3c2Cc2cccc(F)c2)cc1	n	31	n	n	n
CCOc1ccc(CCN2C(=O)C(=O)N([C@@H](Cc3ccc(O)cc3)CN3CCC[C@H]3CN3C(=O)C(=O)NC[C@@H]3Cc3ccc(O)cc3)C[C@@H]2Cc2ccccc2)cc1	n	n	n	n	x
COc1ccccc1-n1c(SCC(=O)c2ccc(O)cc2O)nc2cc([N+](=O)[O-])ccc21	n	49	n	49	n	rCAG binder conf=47;DNA CAG counter=22
O=C(Nc1nc(-c2ccco2)c(-c2ccco2)s1)c1c(F)cccc1Cl	n	43.2	n	78.1	n	rCAG binder conf=n;DNA CAG counter=14.0
SMILES	MsrA inh	NadD inh	bovine MsrA act	rCAG binder	NadD inh conf	others
CC1(C(=O)NS(=O)(=O)c2cccc(F)c2)CCN1C(=O)Cc1ccccc1 (centres undefined)	n	n	n	n	x
CCC(C(=O)Nc1cc(C(=O)O)ccc1C)c1ccccc1 (centres undefined)	n	n	n	n	x
Cc1ccc2oc(-c3cccc(NC(=S)NC(=O)/C=C/c4ccco4)c3)nc2c1	n	32	n	37	n	rCAG binder conf=n;DNA CAG counter=9.8
COc1ccc(-c2cc(=O)oc3cc(O)ccc23)cc1	n	n	n	n	x
Cc1cc(C)c(S(=O)(=O)c2cccc(Cl)c2)c(Cl)n1	n	n	n	n	x
CCCOc1ccc(C(=O)N/N=C/c2ccc(-c3ccc(S(=O)(=O)Nc4ncccn4)cc3)o2)cc1	n	32.2	n	54.4	49.1	rCAG binder conf=60.5;DNA CAG counter=23.6
O=C(COC(=O)c1c(F)cccc1F)NCCNC(=O)COC(=O)c1c(F)cccc1F	n	n	n	n	x
COc1ccc(OC)c(Nc2nc(-c3sc(NC(=O)C(C)(C)C)nc3C)cs2)c1	n	n	n	n	x
COCCCNC(=O)/C=C/c1ccc(Cl)cc1Cl	n	n	n	n	x
CCOc1ccc(N2C(=O)CC(Sc3nc(-c4cccs4)cc(C(F)(F)F)c3C#N)C2=O)cc1 (centres undefined)	n	n	10.3	53.7	x	MsrA act confirm=n;rCAG binder conf=n;DNA CAG counter=12.9
O=C1c2cccc(NCCCNCCO)c2C(=O)c2cccc(NCCCNCCO)c21	n	n	n	n	x
Cc1cc[n+](-c2[nH]c(=O)sc2/C=N/N=C(\[O-])c2ccncc2)cc1C	n	n	n	n	x
COc1ccc(C2=NN(c3nc(-c4ccccc4)c(CC(=O)O)s3)C(c3ccco3)C2)cc1 (centres undefined)	n	61	n	46	72
CCCCC(=O)Nc1nc(C)c(C(C)=O)s1	n	n	n	n	x
COc1ccc(C(C(=O)NC2CCCC2)N(C(=O)c2snc(-c3ccc(F)cc3)c2N)c2cccc(F)c2)cc1 (centres undefined)	n	39	n	n	n
O=C(CN1c2ccccc2Sc2ccccc21)NNC(=S)Nc1ccc(Cl)cc1Cl	n	37	n	64	51	rCAG binder conf=60;DNA CAG counter=34
O=C(NC1CCCC1)C1c2ccccc2OCC(=O)N1Cc1cccnc1 (centres undefined)	n	n	n	n	x
Cc1ccc([N+](=O)[O-])cc1-c1ccc(/C=C(\C#N)c2[nH]nc(N)c2C#N)o1	n	28	n	84	n	rCAG binder conf=63;DNA CAG counter=47
COc1ccc(C2C(C#N)=C3NC(=O)c4c(sc5c4CCCCC5)N3C3=C2C(=O)CC(C)(C)C3)cc1 (centres undefined)	n	61	n	n	n
COc1ccc(NC(=O)CSc2nc3ccc(Nc4nc(N5CCOCC5)nc(N5CCOCC5)n4)cc3s2)cc1	n	n	n	n	x

Bioassay records: PubChem BioAssay, several laboratories
